Measurements reported in the supplement of paper PMC10849652.
The full data set covers some 8,800 targets. This sample favours those with a hit. About 0.5% of all pairs of compound and target were hits. A number with no mark means an inactive call.

compound: Cc1ncc(-c2ccnc(Nc3ccc(S(C)(=O)=O)cc3)n2)n1C(C)C; experiment: log2 fold change, soluble protein after heating vs DMSO (PISA); higher = thermal stabilisation; K562 lysate, 10 uM; active = over 0.2 and 3.5 SD of the protein, either way, in both replicates (recomputed)
Method in brief: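 K562 pellets were dounce-homogenised in PBS pH 7.4 containing 1 mM MgCl2, and the crude extract, at 1 mg/mL protein, was exposed to 10 μM compound for 30 min. Aliquots were heated for 3 min across 48°C-58°C, pooled, brought to 0.5% NP-40 at 4°C and spun at 21,000xg for 90 min, with the supernatant taken as soluble protein. TMTpro 16plex LC-MS/MS with equalised channel sums quantified that protein. Values are log-two fold changes in thermal stability relative to solvent controls, taken from duplicates.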

Sequence of UniProt Q6ZNJ1 (Q6ZNJ1 whole entry, looked up): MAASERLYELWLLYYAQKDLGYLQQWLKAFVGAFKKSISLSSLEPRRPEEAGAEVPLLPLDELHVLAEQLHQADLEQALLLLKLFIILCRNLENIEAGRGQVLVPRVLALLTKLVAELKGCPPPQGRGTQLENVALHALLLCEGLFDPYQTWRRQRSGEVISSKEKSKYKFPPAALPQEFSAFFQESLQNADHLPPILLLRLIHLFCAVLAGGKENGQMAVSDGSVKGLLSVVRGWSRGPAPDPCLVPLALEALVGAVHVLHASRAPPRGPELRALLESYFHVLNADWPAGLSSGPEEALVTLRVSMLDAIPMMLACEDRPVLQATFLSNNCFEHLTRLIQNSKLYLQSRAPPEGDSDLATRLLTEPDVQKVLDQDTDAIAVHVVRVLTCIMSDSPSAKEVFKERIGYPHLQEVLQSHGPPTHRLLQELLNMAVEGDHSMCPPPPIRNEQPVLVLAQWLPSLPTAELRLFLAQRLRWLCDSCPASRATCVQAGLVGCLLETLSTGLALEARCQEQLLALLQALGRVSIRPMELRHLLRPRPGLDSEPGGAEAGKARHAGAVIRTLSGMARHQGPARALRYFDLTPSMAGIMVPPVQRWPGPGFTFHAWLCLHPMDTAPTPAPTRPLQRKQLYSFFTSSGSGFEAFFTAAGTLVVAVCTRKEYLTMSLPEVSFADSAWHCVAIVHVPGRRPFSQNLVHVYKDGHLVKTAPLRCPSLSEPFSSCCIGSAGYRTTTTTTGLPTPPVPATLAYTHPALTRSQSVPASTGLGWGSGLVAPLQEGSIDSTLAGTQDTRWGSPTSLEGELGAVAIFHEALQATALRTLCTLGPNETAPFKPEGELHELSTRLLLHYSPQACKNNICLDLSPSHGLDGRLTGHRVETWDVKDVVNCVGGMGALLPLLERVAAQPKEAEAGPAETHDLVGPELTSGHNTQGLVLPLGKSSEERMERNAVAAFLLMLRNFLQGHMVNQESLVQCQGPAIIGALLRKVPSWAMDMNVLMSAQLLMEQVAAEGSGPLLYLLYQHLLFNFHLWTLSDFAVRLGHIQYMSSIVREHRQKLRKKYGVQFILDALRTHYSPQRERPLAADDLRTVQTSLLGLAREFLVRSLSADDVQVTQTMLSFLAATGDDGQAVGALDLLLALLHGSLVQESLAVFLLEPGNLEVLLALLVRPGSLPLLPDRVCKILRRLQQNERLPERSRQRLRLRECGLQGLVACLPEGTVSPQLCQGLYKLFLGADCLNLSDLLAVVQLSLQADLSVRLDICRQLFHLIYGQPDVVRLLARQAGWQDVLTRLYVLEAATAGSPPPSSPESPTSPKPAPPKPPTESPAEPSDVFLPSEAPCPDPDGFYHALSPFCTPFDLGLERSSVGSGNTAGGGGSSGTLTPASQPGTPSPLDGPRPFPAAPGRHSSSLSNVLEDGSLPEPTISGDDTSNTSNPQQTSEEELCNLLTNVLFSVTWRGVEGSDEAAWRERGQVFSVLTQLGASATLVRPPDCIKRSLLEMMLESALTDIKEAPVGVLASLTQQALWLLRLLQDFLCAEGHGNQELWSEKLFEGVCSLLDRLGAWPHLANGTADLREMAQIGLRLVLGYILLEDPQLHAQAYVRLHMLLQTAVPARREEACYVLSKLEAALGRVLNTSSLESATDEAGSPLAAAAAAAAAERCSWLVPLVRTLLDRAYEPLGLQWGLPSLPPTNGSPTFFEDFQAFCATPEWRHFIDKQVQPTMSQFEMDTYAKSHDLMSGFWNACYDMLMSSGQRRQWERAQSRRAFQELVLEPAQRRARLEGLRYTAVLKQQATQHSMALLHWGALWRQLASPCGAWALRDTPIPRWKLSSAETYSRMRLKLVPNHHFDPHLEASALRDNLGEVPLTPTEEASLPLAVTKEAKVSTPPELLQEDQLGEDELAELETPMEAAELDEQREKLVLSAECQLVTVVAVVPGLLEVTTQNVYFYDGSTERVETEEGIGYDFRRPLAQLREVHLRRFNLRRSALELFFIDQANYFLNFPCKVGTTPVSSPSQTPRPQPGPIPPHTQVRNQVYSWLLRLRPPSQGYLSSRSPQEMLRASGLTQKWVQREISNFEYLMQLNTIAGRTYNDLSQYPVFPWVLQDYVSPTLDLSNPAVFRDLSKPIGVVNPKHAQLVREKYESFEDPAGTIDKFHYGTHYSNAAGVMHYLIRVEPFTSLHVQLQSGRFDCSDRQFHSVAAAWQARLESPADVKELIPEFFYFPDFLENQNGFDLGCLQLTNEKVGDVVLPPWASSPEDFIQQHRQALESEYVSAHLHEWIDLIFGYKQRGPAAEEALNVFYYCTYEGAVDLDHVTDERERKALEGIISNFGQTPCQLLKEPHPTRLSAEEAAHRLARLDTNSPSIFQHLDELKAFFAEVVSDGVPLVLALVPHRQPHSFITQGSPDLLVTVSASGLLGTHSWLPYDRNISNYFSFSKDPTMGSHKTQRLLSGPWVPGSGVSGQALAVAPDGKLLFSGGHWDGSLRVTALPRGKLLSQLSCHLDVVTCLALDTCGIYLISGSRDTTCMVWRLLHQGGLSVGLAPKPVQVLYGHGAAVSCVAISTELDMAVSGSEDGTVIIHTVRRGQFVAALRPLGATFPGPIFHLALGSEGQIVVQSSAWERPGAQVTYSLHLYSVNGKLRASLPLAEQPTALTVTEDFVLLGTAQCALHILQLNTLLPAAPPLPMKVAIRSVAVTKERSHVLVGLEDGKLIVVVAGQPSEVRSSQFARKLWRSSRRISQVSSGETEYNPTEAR
Sequence of UniProt Q5VZE5 (Q5VZE5 whole entry, looked up): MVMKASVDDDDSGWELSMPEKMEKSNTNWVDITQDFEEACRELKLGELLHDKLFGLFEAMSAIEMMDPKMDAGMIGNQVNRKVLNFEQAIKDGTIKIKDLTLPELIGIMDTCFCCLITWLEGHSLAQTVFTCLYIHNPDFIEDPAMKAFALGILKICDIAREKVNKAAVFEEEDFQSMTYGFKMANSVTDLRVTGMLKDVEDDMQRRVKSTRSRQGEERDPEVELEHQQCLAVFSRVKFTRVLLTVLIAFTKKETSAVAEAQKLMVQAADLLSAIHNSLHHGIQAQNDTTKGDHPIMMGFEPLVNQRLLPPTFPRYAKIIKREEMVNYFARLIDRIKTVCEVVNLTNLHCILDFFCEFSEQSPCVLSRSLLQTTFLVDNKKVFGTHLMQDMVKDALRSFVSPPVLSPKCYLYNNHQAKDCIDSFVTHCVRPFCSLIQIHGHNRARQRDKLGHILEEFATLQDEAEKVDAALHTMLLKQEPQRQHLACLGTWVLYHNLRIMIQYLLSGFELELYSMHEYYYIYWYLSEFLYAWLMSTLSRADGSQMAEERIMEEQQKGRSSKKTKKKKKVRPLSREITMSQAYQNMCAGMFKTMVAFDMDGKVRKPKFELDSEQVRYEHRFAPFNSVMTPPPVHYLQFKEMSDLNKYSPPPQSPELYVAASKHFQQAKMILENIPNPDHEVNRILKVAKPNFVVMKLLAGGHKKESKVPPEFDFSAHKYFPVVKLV
Sequence of UniProt Q9BTC8 (Q9BTC8 whole entry, looked up): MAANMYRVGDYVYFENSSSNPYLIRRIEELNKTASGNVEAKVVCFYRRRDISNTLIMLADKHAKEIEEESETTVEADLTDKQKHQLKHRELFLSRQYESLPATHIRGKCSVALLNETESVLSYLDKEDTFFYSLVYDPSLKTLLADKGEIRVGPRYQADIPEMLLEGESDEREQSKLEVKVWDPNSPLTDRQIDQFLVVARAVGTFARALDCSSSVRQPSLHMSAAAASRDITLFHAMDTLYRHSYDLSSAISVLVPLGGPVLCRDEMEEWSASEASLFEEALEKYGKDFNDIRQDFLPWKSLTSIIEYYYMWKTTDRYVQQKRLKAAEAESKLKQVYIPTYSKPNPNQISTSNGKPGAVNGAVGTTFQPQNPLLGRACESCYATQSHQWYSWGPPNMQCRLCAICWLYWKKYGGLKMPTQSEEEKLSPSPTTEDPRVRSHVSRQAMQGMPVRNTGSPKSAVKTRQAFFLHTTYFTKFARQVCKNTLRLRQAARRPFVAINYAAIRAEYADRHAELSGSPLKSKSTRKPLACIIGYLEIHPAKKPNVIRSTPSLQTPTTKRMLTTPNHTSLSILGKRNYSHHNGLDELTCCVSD
Sequence of UniProt Q9Y639 (Q9Y639 whole entry, looked up): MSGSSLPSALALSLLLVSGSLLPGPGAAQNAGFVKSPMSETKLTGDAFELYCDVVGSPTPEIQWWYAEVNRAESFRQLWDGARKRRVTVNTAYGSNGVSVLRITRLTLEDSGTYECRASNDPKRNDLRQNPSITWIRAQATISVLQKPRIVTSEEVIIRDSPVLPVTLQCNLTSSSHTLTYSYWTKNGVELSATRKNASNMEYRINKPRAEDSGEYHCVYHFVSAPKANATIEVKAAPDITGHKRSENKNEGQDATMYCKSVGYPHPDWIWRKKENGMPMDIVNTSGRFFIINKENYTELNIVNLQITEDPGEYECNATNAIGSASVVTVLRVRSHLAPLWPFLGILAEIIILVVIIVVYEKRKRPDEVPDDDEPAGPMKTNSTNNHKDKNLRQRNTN
Sequence of UniProt P04181 (P04181 whole entry, looked up): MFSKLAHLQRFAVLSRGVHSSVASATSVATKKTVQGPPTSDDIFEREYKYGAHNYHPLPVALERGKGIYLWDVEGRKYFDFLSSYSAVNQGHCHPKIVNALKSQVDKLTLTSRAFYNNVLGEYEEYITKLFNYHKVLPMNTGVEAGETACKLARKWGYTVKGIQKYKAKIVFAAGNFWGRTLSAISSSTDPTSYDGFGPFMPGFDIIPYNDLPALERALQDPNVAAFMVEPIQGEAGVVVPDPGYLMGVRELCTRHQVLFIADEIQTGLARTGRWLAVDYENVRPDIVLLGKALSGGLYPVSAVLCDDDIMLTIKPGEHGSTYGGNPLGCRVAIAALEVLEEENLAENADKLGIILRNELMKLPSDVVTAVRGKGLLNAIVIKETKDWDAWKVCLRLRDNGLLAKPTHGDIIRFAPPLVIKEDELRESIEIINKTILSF

Target	log2 fold change
OGFOD2 (UniProt Q6N063)	0.063
MTA2 (UniProt O94776)	-0.011
NDC1 (UniProt Q9BTX1)	-0.018
OLA1 (UniProt Q9NTK5)	0.006
OCRL (UniProt Q01968)	-0.051
NCAPG2 (UniProt Q86XI2)	-0.024
NUP133 (UniProt Q8WUM0)	0.019
NCKAP1L (UniProt P55160)	0.072
MRPL53 (UniProt Q96EL3)	0.015
MRPS12 (UniProt O15235)	-0.041
NDUFS1 isoform 2 (UniProt P28331)	-0.021
NCOR2 (UniProt C9J0Q5)	0.043
NUP205 (UniProt Q92621)	0.008
MTOR (UniProt P42345)	0.001
NF1 (UniProt P21359)	-0.039
ORC5 (UniProt O43913)	0.019
OSBP2 (UniProt Q969R2)	-0.025
PANK2 (UniProt Q9BZ23)	0.001

Target	log2 fold change
MYCBP2 (UniProt O75592)	-0.013
NPTN (UniProt Q9Y639)	-0.025
NNT (UniProt Q13423)	0.002
OAT (UniProt P04181)	0.003
MTHFD1, A0A384N5Y3	-0.008
NIPBL (UniProt Q6KC79)	0.019
NBEAL2 (UniProt Q6ZNJ1)	0.036
N4BP2 (UniProt Q86UW6)	-0.043
NFKBIE (UniProt O00221)	0.424 (active)
MTA3 (UniProt Q9BTC8)	-0.019
NFATC4 isoform 2 (UniProt Q14934)	0.04
NAA35 (UniProt Q5VZE5)	0.009
OPA1 isoform 2 (UniProt O60313)	0.007
NAA30 (UniProt Q147X3)	0.059
MYO1C (UniProt O00159)	0.005
NUF2 (UniProt Q9BZD4)	-0.005
NCAPH (UniProt Q15003)	-0.017
